# Screening data as filed in PubChem BioAssay.
# Compounds with a hit are over-represented: about 1.9% of the library has one in this group of screens.
# MOR-DOR inv ag: inverse agonist of human OPRM1-OPRD1 heterodimerization. inhibition, % at 9.3 µM. 340,000 tested, 0.21% active. AID 504357. cell-based MOR-DOR heterodimer luminescence, inverse agonism; in the data active = inhibition above about 22%, passing the limit was not always enough;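 also: 0% = cells with DMSO and 100% = wells without cells with DMSO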
# Target sequence (P35372 whole entry, looked up): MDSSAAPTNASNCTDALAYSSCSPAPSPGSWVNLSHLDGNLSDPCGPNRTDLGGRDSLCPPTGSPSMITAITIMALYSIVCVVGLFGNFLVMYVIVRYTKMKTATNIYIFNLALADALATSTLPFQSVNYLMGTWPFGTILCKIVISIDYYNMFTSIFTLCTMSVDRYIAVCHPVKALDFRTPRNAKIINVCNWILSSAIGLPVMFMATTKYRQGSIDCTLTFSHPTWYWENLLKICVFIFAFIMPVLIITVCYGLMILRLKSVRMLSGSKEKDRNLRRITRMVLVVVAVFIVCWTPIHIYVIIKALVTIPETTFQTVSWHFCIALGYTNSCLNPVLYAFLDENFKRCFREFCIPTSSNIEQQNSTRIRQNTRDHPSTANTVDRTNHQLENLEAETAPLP
# Target sequence (P41143 whole entry, looked up): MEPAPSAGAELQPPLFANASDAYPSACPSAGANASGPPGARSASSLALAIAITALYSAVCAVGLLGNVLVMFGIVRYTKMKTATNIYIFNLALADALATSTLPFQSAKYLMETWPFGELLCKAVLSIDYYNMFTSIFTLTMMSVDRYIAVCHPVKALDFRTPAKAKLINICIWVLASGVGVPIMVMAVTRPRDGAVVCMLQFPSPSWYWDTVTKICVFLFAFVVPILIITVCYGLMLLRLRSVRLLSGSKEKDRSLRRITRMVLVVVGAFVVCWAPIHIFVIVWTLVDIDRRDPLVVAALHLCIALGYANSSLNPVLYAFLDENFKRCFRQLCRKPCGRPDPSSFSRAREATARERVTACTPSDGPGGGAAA
# bovine MsrA act: activates bovine MsrA enzyme. activation, % at 10.6 µM. AID 602163. 360,000 tested, 0.3% active. purified bovine MsrA, absorbance read-out; in the data active = activation above about 7.5%;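 also: 0% = vehicle and 100% = reference activator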
# HTR5A inv ag: counter-screen for OPRM1-OPRD1 inverse agonists: human HTR5A inverse agonism. HTR5A cell line, luminescence. 340,000 tested, 0.083% active. inhibition, % at 9.3 µM; in the data active = inhibition mostly above about 23%, no sharp cut-off; inactive = mostly below about 18%;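 also: 0% = cells with DMSO and 100% = no-cell wells with DMSO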
# MsrA inhibitor: inhibitors of bovine MsrA | 360,000 tested, 0.75% active | purified bovine MsrA, absorbance read-out | inhibition, % at 15.5 µM;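 also: 0% = vehicle wells with enzyme and 100% = reference inhibitor wells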
# MOR-DOR ag: agonists of human mu-delta opioid receptor heterodimerization; cells, OPRM1-OPRD1 heterodimerization, luminescence; 340,000 tested, 0.3% active; P35372+P41143; AID 504326; activation, % at 9.3 µM; in the data active = activation above about 18%;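 also: 0% = vehicle-treated cells and 100% = reference agonist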
# HTR5A ag: HTR5A agonism, opioid heterodimer counter-screen | HTR5A agonist assay, luminescence, cell-based | activation, % at 9.3 µM | 340,000 tested, 0.61% active; in the data active = activation mostly above about 9.5%, no sharp cut-off; inactive = mostly below about 7.6%;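 also: 0% = cells with vehicle only and 100% = reference agonist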
# MsrA conf: bovine MsrA inhibition, confirmed; shares compounds with MsrA inhibitor; purified bovine MsrA, absorbance read-out; inhibition, % at 15.5 µM; 2,300 tested, 41% active; AID 651822;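 also: coupled to thioredoxin reductase with NADPH and selenocystamine and DMSO as substrate; 0% = vehicle only and 100% = full effect of reference inhibitor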
# Starred values were filed as active, the others as inactive; . = no result given; ! = a repeat was not active. Rule as the data show it, unless noted: active = inhibition above about 4.5%; inactive = the rest.
SMILES,MOR-DOR inv ag,bovine MsrA act,HTR5A inv ag,MsrA inhibitor,MOR-DOR ag,HTR5A ag,MsrA conf
C=CCn1c(N)c(C(=O)Nc2cccc(C)c2)c2nc3ccccc3nc21,4.3,-10.5,-13.4,-0.5,-0.7,5.0,.
O=C(N/N=C/c1ccc(N2CCOCC2)cc1)c1ccc(O)cc1,10.7,-6.2,1.5,5.6*,-2.1,-3.6,4.8*
Cc1cc(Nc2cccc(Br)c2)cc(=O)n1-c1cccc(Br)c1,.,.,.,0.2,.,.,.
COc1ccc(-c2cc(=O)c3cccc(CC(=O)O)c3o2)cc1,.,.,.,5.0*,.,.,4.6*
COc1ccc(/C=N/NC(=S)Nc2ccccc2)cc1,16.4,-8.4,-7.5,4.9*,-3.1,2.6,3.7
Cc1ccc(C(=O)C=Cc2ccc3c(c2)OCO3)c(C)c1,.,-1.8,.,0.2,.,.,.
COc1ccc(CC(=O)NCC2CCN(C(=O)C(=O)c3cc4ccccc4o3)CC2)cc1,.,.,.,1.5,.,.,.
N#C/C(=C\c1ccc[nH]1)C(=O)NCC1CCCO1 (stereo not given),18.1,-3.0,-24.8,3.2,-3.6,2.1,.
CC(=NNS(=O)(=O)c1ccc(C)cc1)c1ccncc1,.,-1.7,.,-0.9,.,.,.
O=C(CSc1nc2ccccc2n1-c1ccccc1)NCC1CCCO1 (stereo not given),19.4,-7.4,-3.4,-0.9,-4.7,2.4,.
O=C(/C=C/c1c(Cl)nc2ccccn12)N1CCCCC1,2.7,-4.4,-0.5,7.8*,-0.4,0.9,4.5
Cc1cc(Nc2cccc(F)c2)cc(=O)n1-c1cccc(F)c1,.,.,.,-0.2,.,.,.
C/C(CCC(=O)O)=N/Nc1ccc([N+](=O)[O-])cc1[N+](=O)[O-],13.8,-6.7,-0.3,13.3*,-2.6,-1.2,9.8*
NC(Cc1ccc(O)cc1)C(=O)NN=Cc1ccccc1Cl (stereo not given),.,.,.,1.1,.,.,.
O=C(C[C@H]1CC[C@@H]2[C@H](COC[C@@H](O)CN2Cc2cccc(F)c2)O1)NCC1CCCCC1,.,.,.,-1.3,.,.,.
O=C(CN1C(=O)S/C(=C/C=C/c2ccccc2)C1=O)Nc1ccc(C(=O)O)cc1,15.8,-4.2,12.3,5.3*,-3.3,5.0,5.8*
Nc1[nH]c(C(=O)c2ccccc2)c(-c2ccc(Cl)cc2)c1C(=O)c1c[nH]c2ccc(Br)cc12,.,.,.,-0.2,.,.,.
S=c1[nH]nc(C2CCCCC2)n1/N=C/c1ccccc1Cl,-2.9,-2.4,3.9,15.1*,0.6,-1.0,11.8*
CC(=O)c1cnc(N(C)C)s1,-2.9,-3.5,-15.6,6.5*,0.6,2.5,3.9
CCCC(=O)OC[C@H]1CN(C2CCCC2)S(=O)(=O)c2c(Oc3ccccc3)cccc2O1,.,.,.,-0.2,.,.,.
N#CC(C(=O)c1ccco1)c1ccccn1 (stereo not given),12.2,-7.6,-10.7,5.9*,-2.6,-3.3,3.8
COc1ccc(OC)c(S(=O)(=O)NCC2CCN(C(=O)C(=O)c3cccs3)CC2)c1,.,.,.,1.1,.,.,.
c1ccc(-n2nnnc2-n2cnc3ccccc32)cc1,7.7,-1.3,-7.8,9.9*,-1.4,3.0,4.7*
CCOC(=O)[C@]12CCCC=C1N(Cc1ccccc1)C(=O)[C@H](CC(=O)N1CCC(c3ccccc3)CC1)C2,.,.,.,1.6,.,.,.
NS(=O)(=O)c1ccc2nc(NC(=O)c3ccncc3)sc2c1,19.5,-6.3,8.5,5.6*,-4.1,-4.3,4.2
SMILES,MOR-DOR inv ag,bovine MsrA act,HTR5A inv ag,MsrA inhibitor,MOR-DOR ag,HTR5A ag,MsrA conf
COc1ccc(C(=O)N/C(=C\c2cn(C)c3ccccc23)C(=O)NCCCN2CCOCC2)cc1OC,19.7,-5.1,-15.7,5.7*,-3.8,-3.0,4.3
O=C1C(=O)N(CCCn2ccnc2)C(c2ccc(Br)cc2)/C1=C(\O)c1ccc2c(c1)OCCO2 (stereo not given),0.0,-7.7,-1.6,3.1,0.0,0.6,.
COc1ccc(/C=N/NC(=O)c2ccccc2O)cc1CN1CCOCC1,17.6,-4.7,4.6,3.7,-3.2,-1.6,.
COc1ccc(NS(=O)(=O)c2cc(-c3cnc(C4CC4)o3)ccc2C)cc1,9.0,-3.1,-4.8,10.8*,-1.8,1.3,7.2*
N#C/C(=C(/O)c1ccco1)c1nc2ccccc2[nH]1,11.8,-12.8,-28.1,7.2*,-2.3,10.9*,4.6*
CCN1C(=O)/C(=C/C=C2/Sc3ccc4ccccc4c3N2CCO)SC1=S,0.4,-4.3,-7.0,0.4,-0.1,3.8,.
CCN(CC)c1ccc(/C=N/NC(=O)c2ccc3nc[nH]c3c2)cc1,11.8,-3.2,-7.8,3.7,-2.3,-0.9,.
N#C/C(=C(\O)c1ccco1)c1ccccn1,2.9,-4.0,-8.9,5.1*,-0.7,3.8,2.0
Cc1cc2c(c(=O)o1)[C@@]1(C(=O)N(C)c3cc(Br)ccc31)C1=C(CCCC1=O)O2,.,.,.,0.7,.,.,.
CCC1SC2=NC(C)=C(C(=O)OCCOC)C(c3ccc(C(=O)OC)cc3)N2C1=O (stereo not given),2.5,-1.9,7.7,4.9*,-0.4,3.3,2.4
COC(=O)[C@]12C[C@H](CC(=O)NCc3cccs3)C(=O)N(CCC3=CCCCC3)C1=C[C@H](C(C)(C)C)O[C@@H]2C,.,.,.,1.2,.,.,.
Cc1cc2nc(-c3ccccc3)c(Cc3ccccc3)n2c(C)c1Br,.,-2.1,.,-0.4,.,.,.
CCOC(=O)c1cc(C(=O)OCC)c(=O)[nH]c1N1CCCC1,0.9,-11.2,-0.7,6.8*,-0.1,2.4,4.3
CCC(C)NC(=O)c1cc2cc3ccc(OC)cc3nc2o1 (stereo not given),10.6,-5.2,-10.3,5.0*,-2.4,2.9,4.5
COc1ccccc1CCn1cnc(-c2ccccc2OC)c1CC(C)C,.,.,.,0.2,.,.,.
Cn1cc(/C=C(\NC(=O)c2ccccc2)C(=O)NCCCN2CCOCC2)c2ccccc21,13.2,-6.5,2.9,6.8*,-2.5,-0.8,5.3*
CN(C)c1ccc(/C=C(\NC(=O)c2ccccc2)C(=O)NCCN2CCOCC2)cc1,6.9,-4.4,15.1,5.3*,-0.9,-5.7,4.3
CC(C)C(=O)OCC(=O)NCc1ccccc1Cl,9.2,-1.8,10.0,-0.2,-1.9,-4.0,.
CN(C)Cc1c(C(C)(C)O)[nH]c2cc(F)ccc12,.,.,.,-0.6,.,.,.
CCOC(=O)CSc1nc2sc3c(c2c(=O)n1-c1ccc(OC)cc1)CCN(C)C3,17.5,-5.4,-5.5,3.5,-3.7,1.5,.
O=C1NC(=Nc2ccc(O)cc2)S/C1=C/c1ccco1,15.3,-7.2,1.5,4.7*,-3.2,0.4,4.7*
CC(C)(C)C(=O)Nc1sc2c(c1C#N)CCC2,5.5,-4.2,-15.1,5.9*,-1.0,5.8,4.7*
CC1CC(=O)NN=C1c1ccc(N(C)C)c([N+](=O)[O-])c1 (stereo not given),9.8,-5.2,13.6,4.7*,-1.8,-1.1,3.6
COc1cccc(Nc2nc3cc(OC)ccc3cc2C#N)c1,-13.9,-2.5,10.5,16.7*,2.7,5.8,13.2*
O=C(N/N=C/c1ccc(N2CCOCC2)s1)c1ccc(O)cc1,.,-0.9,.,2.9,.,.,.
CC(C)C[C@H]1COc2cccc(N3CCCCC3)c2S(=O)(=O)N1,.,.,.,-0.9,.,.,.
CC(=O)C1=C(O)C(=O)N(Cc2cccnc2)C1c1ccc(O)cc1 (stereo not given),-0.5,-15.4,-1.7,2.1,0.1,0.7,.
COc1ccc(C2/C(=C(/O)c3ccccc3)C(=O)C(=O)N2CCCN2CCOCC2)cc1 (stereo not given),3.5,-1.9,-5.2,2.8,-0.8,1.4,.
